Reference: PubChem BioAssay AID1851 (National Center for Advancing Translational Sciences (NCATS), 2009)
The whole screen tested about 16,000 compounds, of which about 5,700 (36%) were called active. Not shown: some 24% with an inconclusive outcome. Some of the results follow. Unmarked numbers belong to inactive results. The call rests on the fitted dose curve; in most records, active means well fitted curve in the direction sought with a large enough effect; inconclusive means small, poorly fitted or top-dose-only effect, or effect the other way; inactive means no such curve, though single readings can be large or run the other way.

molecular target: Cytochrome P450 1A2 (Homo sapiens) (UniProt P05177); assay: Cytochrome panel assay with activity outcomes; settings: recombinant CYP, pro-luciferin dealkylation, luminescence, p450-cyp1a2; series mostly up to 57.1 µM; activity, negative = inhibition: at the top concentration
On the % scale 0 is the no-effect control and ±100 the full control effect.

Sequence of Cytochrome P450 1A2 (Homo sapiens) (P05177 whole entry, looked up): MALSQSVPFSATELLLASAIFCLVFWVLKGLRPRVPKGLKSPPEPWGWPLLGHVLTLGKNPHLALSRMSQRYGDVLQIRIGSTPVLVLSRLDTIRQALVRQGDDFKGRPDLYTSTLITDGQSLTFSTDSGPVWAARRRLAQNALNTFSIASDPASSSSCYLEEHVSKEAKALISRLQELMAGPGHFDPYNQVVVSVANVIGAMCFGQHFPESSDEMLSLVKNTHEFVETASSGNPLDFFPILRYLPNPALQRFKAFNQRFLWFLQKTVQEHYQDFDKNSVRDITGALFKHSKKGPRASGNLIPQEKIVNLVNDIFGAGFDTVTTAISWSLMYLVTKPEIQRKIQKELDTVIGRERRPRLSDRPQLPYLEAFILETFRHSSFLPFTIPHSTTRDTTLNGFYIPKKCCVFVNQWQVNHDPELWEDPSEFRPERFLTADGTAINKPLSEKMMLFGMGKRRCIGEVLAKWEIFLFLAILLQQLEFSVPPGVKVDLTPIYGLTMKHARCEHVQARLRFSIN

SMILES	activity, negative = inhibition	AC50
CC(=O)N(/N=C1\Sc2ccccc2C1=O)c1ccccc1C	–	14.1 µM (active)
CCN(CC)CCOC(=O)C1(c2ccc([N+](=O)[O-])cc2)CCCC1	–	3.16 µM (active)
COCCNc1cc(-c2c(C)noc2C)ncn1	–	10 µM (active)
C[n+]1cc2c3c(ccc2c2ccc4cc5c(cc4c21)OCO5)OCO3	–	3.98 µM (active)
Cc1c(C=NCCOCc2ccccc2)cnn1C	–	17.8 µM (active)
CCOc1ccccc1NC(=O)CN1CCC(NC(=O)c2ccccc2)CC1	-24.7%	–
CCOc1c2ccc(C(=O)NC3CCCc4ccccc43)cc2nn1C (configuration not stated)	–	10 µM (active)
Cc1cc(=O)oc(C)c1C(=O)NCCCN1CCN(c2ccc(F)cc2)CC1	4.74%	–
O=C(NNC(=O)c1ccccc1O)c1ccc(Cl)cc1	-29.5%	–
COCCn1nc2cc(C(=O)NCC34CC5CC(CC(C5)C3)C4)ccc2c1OC	-21.7%	–
CC(=O)O[C@]1(C)N=NC2(CCCCC2)O1	-9.6% [at 11.4 µM]	–
Cc1nc(SCC(=O)c2ccc(Cl)s2)c2oc3ccccc3c2n1	–	0.141 µM (active)
COc1cccc2c1C(=O)c1c(O)c3c(c(O)c1C2=O)C[C@@](O)(C(=O)CO)C[C@H]3O[C@H]1C[C@@H](N)[C@H](O)[C@@H](C)O1.[W]	-11.9% [at 11.4 µM]	–
O=C(Nc1cc(-c2nc3ccccc3s2)ccc1Cl)c1ccc2c(c1)OCO2	–	1.41 µM (active)
NC1CCN(c2cccc(Cl)n2)CC1	–	15.8 µM (active)
O=C(N[C@@H](Cc1ccccc1)C(=O)CCl)OCc1ccccc1	–	3.16 µM (active)
Cc1ncc(CSC(=N)N)n1Cc1ccccc1	-2.06% [at 11.4 µM]	–
COc1ccc(C(C(=O)NCc2ccccc2)N(Cc2cccs2)C(=O)c2cnccn2)cc1 (configuration not stated)	7.23%	–
CCNc1ncc2nc(-c3ccc(OC)cc3)c(=O)n(Cc3ccc(F)cc3)c2n1	-16.1%	–
CC(C)CC(=O)N1CCC(N2CCN(c3ccccc3)CC2)CC1	-29.8%	–
CCOc1cc(NC(=S)NCC2CCCO2)c(OCC)cc1NC(=O)c1ccccc1C (configuration not stated)	-29.8%	–

SMILES	activity, negative = inhibition	AC50
c1ccc2c(NC3CCNCC3)nc(-c3ccoc3)nc2c1	–	15.8 µM (active)
NC(=O)Nn1c(CCC(=O)O)ccc1-c1ccc(F)cc1	7.9%	–
Nc1ccc(N2CCN(C(=O)c3ccco3)CC2)cc1	16.2%	–
CN1/C(=C\C=[N+](C)c2ccccc2)C(C)(C)c2ccccc21	-11.3%	–
CCn1c(CC(=O)Nc2ccc(C)cc2)nnc1SCC(=O)Nc1nc(C)cs1	-5.56%	–
CC(C)C12CC[C@@]3(CC[C@H]4[C@@](C)(CCC[C@]4(C)C(=O)O)[C@@H]3C1)[C@@H](CN)C2	-4.02% [at 11.4 µM]	–
COc1cccc(-c2ccc3ncnc(N4CCOCC4)c3c2)c1	–	1 µM (active)
Cc1noc(C)c1C(=O)N1CCC2(CCN(Cc3ccncc3)CC2)CC1	2.85%	–
Cc1cccc(C)c1NC(=O)C(c1ccc(Cl)cc1Cl)N1CCCCC1 (configuration not stated)	-22.8%	–
CC(=O)OC[C@@H]1O[C@@H](O/N=C2/C[C@@H](O)[C@@H](O)[C@@H]3[C@@H]4C(=O)N(Cc5ccc6c(c5)OCO6)C(=O)[C@H]4CC[C@@H]23)[C@H](OC(C)=O)[C@H](OC(C)=O)[C@@H]1OC(C)=O	-15% [at 11.4 µM]	–
COc1ccc2nc(NC(C)=O)sc2c1	–	3.55 µM (active)
O=C(O)[C@@H]1[C@@H]2C[C@@H]3[C@@H](OC(=O)[C@@H]31)[C@H]2Br	-4.92% [at 11.4 µM]	–
CN(C)C(N)=NCCC[C@H](N)C(=O)O	1.02%	–
COc1ccc(N(CC(=O)NCc2cccc(OC)c2)S(=O)(=O)c2c(C)noc2C)cc1	-21.9%	–
C[C@H](N[C@@H](C)COc1ccccc1)[C@H](O)c1ccc(O)cc1	–	5.01 µM (active)
Cc1cc(OC(=O)c2ccc(Cl)cc2)cc(=O)n1C	–	25.1 µM (active)
Cc1ccc(Sc2nc(-c3ccccc3)ccc2C#N)cc1	–	2.82 µM (active)
CC(C)NC(=O)N1CC[C@@]2(CCCN(C(=O)c3cccc(F)c3)C2)C1	1.3%	–
CCN1C(=O)[C@H]2[C@H]3[C@H](O)[C@H](O)C/C(=N/OC[C@@H](O)COCc4ccco4)[C@@H]3CC[C@@H]2C1=O	-5.56% [at 11.4 µM]	–
COc1ccc2nc(N)sc2c1	–	12.6 µM (active)
Nc1nc(SC/C=C\c2ccccc2)c2[nH]cnc2n1	–	5.01 µM (active)

SMILES	activity, negative = inhibition	AC50
Cc1ccc(NC(=O)NNS(=O)(=O)c2ccc(Br)cc2)cc1	-8.48%	–
CCCC[C@@H]1C[C@H]1C(NC(=O)c1cccs1)c1ccccc1C(F)(F)F (some centres not stated)	–	6.31 µM (active)
O=C(O)CCC(=O)c1ccc2ccc3cccc4ccc1c2c34	–	1.26 µM (active)
COc1ccc(-n2ncc3c(NCC4CCCO4)ncnc32)cc1 (configuration not stated)	–	14.1 µM (active)
Cc1ccc(-n2nc3ccc(NC(=O)c4ccc5c(c4)OCO5)cc3n2)cc1	-26.7%	–
CCNC(=S)NNC(=O)CCn1c2ccccc2c2ccccc21	–	2.82 µM (active)
CCCCN(CC)S(=O)(=O)c1ccc(C(=O)Nc2nnc(CSC)o2)cc1	-27.9%	–
CC(C)(C)c1cc2c(O)c(c1)Cc1cc(C(C)(C)C)cc(c1O)Cc1cc(C(C)(C)C)cc(c1O)Cc1cc(C(C)(C)C)cc(c1O)Cc1cc(C(C)(C)C)cc(c1O)Cc1cc(C(C)(C)C)cc(c1O)Cc1cc(C(C)(C)C)cc(c1O)Cc1cc(C(C)(C)C)cc(c1O)C2	-14.2% [at 11.4 µM]	–
Cc1cc(-c2cc(C)c(O)c(C(C)(C)C)c2)cc(C(C)(C)C)c1O	–	0.631 µM (active)
c1ccc2c(-c3c[nH]c4ccccc34)c3ccccc3nc2c1	–	3.16 µM (active)
CCOC(=O)c1cnc(N(C)C)nc1SC(=N)N	-22.6% [at 2.29 µM]	–
CCN1C(=O)C(O)(C2COC(C)(C)CC2=O)c2ccccc21 (configuration not stated)	-22.9%	–
COc1ccc(S(=O)(=O)N2CCC[C@H]2C(=O)NC2=NCCS2)cc1	-24.4%	–
COc1ccc(NC(=O)N2CCCC2C(=O)Nc2ccccc2)cc1 (configuration not stated)	-29.6%	–
COC(=O)[C@H]1C[C@@H]1[C@H](NC(=O)Oc1ccc(F)cc1)c1ccccc1	–	1 µM (active)
CN(C)S(=O)(=O)c1nc(Cl)c2[nH]cnc2n1	2.44% [at 11.4 µM]	–
CCOc1ccc(NC(=O)N2CCC(c3ccc(C)cc3)C2)cc1 (configuration not stated)	-21.5%	–
CN1CC[C@@]2(CCCN(C(=O)c3cccn3C)C2)C1	10.5%	–
COc1cccc(-c2cc(NCc3ccccc3OC)ncn2)c1	–	1.26 µM (active)
Cc1c(NC(=O)CSc2nnc3c4ccccc4n(CCc4ccccc4)c3n2)c(=O)n(-c2ccccc2)n1C	-27.3%	–
